Results published in PubChem BioAssay (Tox21).
Where “and” joins values, the source holds several entries; their conditions need not be identical. Equal values may be shown once. Results filed as inconclusive are left out. The source holds several records for some structures; these can differ, active in one and inactive in another. Calls of active or inactive are those of the source. Unless noted, calls come from the whole dose curve; as a rule, active = well fitted curve in the direction sought with a large enough effect in the repeat runs; inconclusive = weak or mixed curves; inactive = no such curve, though single readings can be large; an effect the other way counts as inactive or inconclusive.

What was measured:
[1] = qHTS assay to identify small molecule antagonists of the estrogen related receptor (ERR) signaling pathway from Tox21 library - cell viability counter screen (AID 1224834); note: nearly all actives have a fitted effect of over 30% in size; note: potency is the fitted concentration of half-maximal effect
Procedure, shortened: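 ERR reporter cells, 2,000 per well, rested 6 h, then exposed to compound in DMSO for 17.5 hours at 37 C. Viability read as fluorescence after 30 min with CellTiter-Fluor.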

[2] = molecular target: Luciferin 4-monooxygenase (Photinus pyralis) (UniProt P08659); experiment: qHTS assay to identify small molecule inhibitors of firefly luciferase (AID 1224835); note: nearly all actives have a fitted effect of over 25% in size; note: potency is the fitted concentration of half-maximal effect
Luciferin 4-monooxygenase (Photinus pyralis), sequence (P08659 whole entry, looked up): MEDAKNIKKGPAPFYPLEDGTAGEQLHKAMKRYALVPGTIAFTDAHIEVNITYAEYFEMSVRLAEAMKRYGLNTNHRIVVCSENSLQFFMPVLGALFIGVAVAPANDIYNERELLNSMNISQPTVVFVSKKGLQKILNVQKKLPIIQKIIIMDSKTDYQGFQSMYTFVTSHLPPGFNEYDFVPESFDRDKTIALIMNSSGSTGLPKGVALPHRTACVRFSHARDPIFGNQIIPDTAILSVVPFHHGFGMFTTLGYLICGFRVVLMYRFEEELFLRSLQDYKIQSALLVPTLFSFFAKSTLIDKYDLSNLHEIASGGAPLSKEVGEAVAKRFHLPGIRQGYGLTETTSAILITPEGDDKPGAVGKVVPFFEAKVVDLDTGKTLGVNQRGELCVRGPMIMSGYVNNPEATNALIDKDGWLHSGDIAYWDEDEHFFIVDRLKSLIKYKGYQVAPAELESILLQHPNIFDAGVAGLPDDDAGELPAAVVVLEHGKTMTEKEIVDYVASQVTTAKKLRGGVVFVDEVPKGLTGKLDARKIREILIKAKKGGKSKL
Procedure, shortened: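 Quantitative HTS format; KM concentrations of both substrates. Purified P. pyralis FLuc activity quantified from luminescence images.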

[3] = qHTS assay to identify small molecule agonists of the constitutive androstane receptor (CAR) signaling pathway - cell viability counter screen (AID 1224836); note: nearly all actives have a fitted effect of over 45% in size; note: potency is the fitted concentration of half-maximal effect
Procedure, shortened: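 Compound titrations (15 concentrations) went onto HepG2-CYP2B6-hCAR cells 4 h after seeding, alongside PK11195 at a final 0.75 uM; a 23 h, 37 C/5% CO2 incubation preceded CellTiter-Fluor viability measurement.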

[4] = qHTS assay to identify small molecule antagonists of the constitutive androstane receptor (CAR) signaling pathway - cell viability counter screen (AID 1224837); note: nearly all actives have a fitted effect of over 45% in size; note: potency is the fitted concentration of half-maximal effect
Procedure, shortened: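 HepG2 cells stably carrying hCAR and CYP2B6-2.2kb reporter, stimulated with 50 nM CITCO and compounds at 15 concentrations for 23 h at 37 C. Viability measured by CellTiter-Fluor fluorescence.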

[5] = molecular target: Nuclear receptor subfamily 1 group I member 3 (Homo sapiens) (UniProt Q14994); experiment: qHTS assay to identify small molecule antagonists of the constitutive androstane receptor (CAR) signaling pathway (AID 1224838); note: nearly all actives have a fitted effect of over 40% in size; note: potency is the fitted concentration of half-maximal effect
Nuclear receptor subfamily 1 group I member 3 (Homo sapiens), sequence (Q14994 whole entry, looked up): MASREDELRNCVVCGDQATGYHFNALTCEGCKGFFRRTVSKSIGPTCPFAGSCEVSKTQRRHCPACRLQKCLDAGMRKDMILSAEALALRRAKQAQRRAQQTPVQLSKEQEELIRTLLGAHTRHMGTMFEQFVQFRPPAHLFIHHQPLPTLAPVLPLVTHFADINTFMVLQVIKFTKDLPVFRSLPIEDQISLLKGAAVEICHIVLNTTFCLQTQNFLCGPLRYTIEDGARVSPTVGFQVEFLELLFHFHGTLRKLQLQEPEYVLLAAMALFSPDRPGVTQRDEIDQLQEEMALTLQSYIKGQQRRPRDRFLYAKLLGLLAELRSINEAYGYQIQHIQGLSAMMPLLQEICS
Procedure, shortened: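 HepG2 cells stably carrying hCAR and a CYP2B6-2.2kb luciferase reporter, seeded 4 hrs before compound (15 concentrations). Stimulated with 50 nM CITCO for 24 hr at 37 C. ONE-Glo luminescence read after 30 min at room temperature.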

[6] = molecular target: Nuclear receptor subfamily 1 group I member 3 (Homo sapiens) (UniProt Q14994); experiment: qHTS assay to identify small molecule agonists of the constitutive androstane receptor (CAR) signaling pathway (AID 1224839); note: nearly all actives have a fitted effect of over 15% in size; note: potency is the fitted concentration of half-maximal effect
Procedure, shortened: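 In this screen, CAR-driven CYP2B6 promoter activity is measured by luminescence in HepG2-CYP2B6-hCAR cells after 24 h with test compounds and 0.75 uM PK11195 (final concentration).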

[7] = qHTS assay to identify small molecule antagonists of the estrogen related receptor signaling pathway with the pleiotropic PPARgamma coactivator (PGC) from Tox21 10K library - cell viability counter screen (AID 1224840; active = well fitted cell-killing curve with a large enough effect in the repeat runs, not every such curve was filed as active; note: nearly all actives have a fitted effect of over 40% in size; note: potency is the fitted concentration of half-maximal effect)
Procedure, shortened: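 PGC/ERR cells (2,000/well) plated 6 h, then compound-treated for 17.5 h at 37 C. Viability measured by CellTiter-Fluor fluorescence after 30 min at 37 C, multiplexed with the pathway assay.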

[8] = qHTS assay to identify small molecule antagonists of the estrogen related receptor signaling pathway with the pleiotropic PPARgamma coactivator (PGC) from Tox21 10K library (AID 1224841; call rule not given here; note: actives are mostly falling curves and most rising ones were filed inactive; nearly all actives have a fitted effect of over 50% in size; note: potency is the fitted concentration of half-maximal effect)
Procedure, shortened: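 PGC/ERR cell line, 2,000 cells/well, pre-incubated 6 hours at 37 C, then exposed to compounds for 18 hours at 37 C; luciferase read with One-Glo luminescence after 30 min at room temperature.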

[9] = qHTS assay to identify small molecule agonists of the estrogen related receptor signaling pathway with the pleiotropic PPARgamma coactivator (PGC) from Tox21 10K library (AID 1224842); note: nearly all actives have a fitted effect of over 15% in size
Procedure, shortened: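 PGC/ERR reporter cells (NTP line) were seeded 2,000 per well, rested 6 h at 37 C/5% CO2, then pin-dosed with compounds in DMSO for 18 h at 37 C; luciferase read by One-Glo luminescence after 30 min at room temperature.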

[10] = molecular target: Thyrotropin receptor (Homo sapiens) (UniProt P16473); experiment: qHTS assay to identify small molecule agonists of the thyroid stimulating hormone receptor (TSHR) signaling pathway (AID 1224843; calls by dose curve; note: nearly all actives have a fitted effect of over 45% in size)
Thyrotropin receptor (Homo sapiens), sequence (P16473 whole entry, looked up): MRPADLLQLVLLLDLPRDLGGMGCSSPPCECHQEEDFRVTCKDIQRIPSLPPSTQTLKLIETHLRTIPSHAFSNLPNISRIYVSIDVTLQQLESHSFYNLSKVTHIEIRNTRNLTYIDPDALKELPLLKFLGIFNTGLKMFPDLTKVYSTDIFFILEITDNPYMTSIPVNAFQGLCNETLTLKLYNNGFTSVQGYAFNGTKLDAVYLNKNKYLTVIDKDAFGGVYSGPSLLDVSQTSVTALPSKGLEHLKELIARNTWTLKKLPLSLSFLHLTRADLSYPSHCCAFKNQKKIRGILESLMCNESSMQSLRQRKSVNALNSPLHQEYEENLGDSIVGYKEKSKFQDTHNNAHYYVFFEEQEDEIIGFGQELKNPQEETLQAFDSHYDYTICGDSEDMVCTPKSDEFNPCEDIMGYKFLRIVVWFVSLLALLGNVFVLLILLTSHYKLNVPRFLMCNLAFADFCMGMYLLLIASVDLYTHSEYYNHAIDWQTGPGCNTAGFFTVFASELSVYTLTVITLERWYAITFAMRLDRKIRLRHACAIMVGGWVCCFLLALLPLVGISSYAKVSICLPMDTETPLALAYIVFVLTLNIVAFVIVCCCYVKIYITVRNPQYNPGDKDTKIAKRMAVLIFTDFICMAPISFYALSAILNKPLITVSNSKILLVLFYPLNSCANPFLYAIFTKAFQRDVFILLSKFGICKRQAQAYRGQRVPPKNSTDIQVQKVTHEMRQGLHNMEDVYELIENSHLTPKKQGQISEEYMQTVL
Procedure, shortened: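 Cell line HEK293 with TSHR; density 800/well. Exposure 30 min RT. Readout HTRF cAMP (cAMP-d2/anti-cAMP-cryptate), 1 h RT before reading.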

Measured: Potency

Cc1c(C)c([N+](=O)[O-])c(C(C)(C)C)c([N+](=O)[O-])c1C
active: [6] 27.3 µM
inactive: [1] | [2] | [3] | [4] | [5] | [7] | [8] | [9]

C=CC(C)(CCC=C(C)C)OC=O (stereo not given)
inactive: [1] | [2] | [3] | [4] | [5] | [6] | [7] | [8] | [9] | [10]

CCCC1CCC(=O)CC1
inactive: [1] | [2] | [3] | [4] | [5] | [6] | [7]

COc1cc(C)ccc1O
inactive: [1] | [2] | [3] | [4] | [5] | [6] | [7] | [8] | [9] | [10]

CCCCCCCC/C=C\CCCCCCCCN
inactive: [1] | [2] | [3] | [4] | [5] | [6] | [7] | [8] | [9] | [10]

COc1ccc2c(c1)c(CC(=O)OC/C=C(\C)CC/C=C(\C)CCC=C(C)C)c(C)n2C(=O)c1ccc(Cl)cc1
inactive: [1] | [2] | [3] | [4] | [5] | [6] | [7] | [8] | [9]

Cc1cc(C(C)(C)C)cc(C)c1CC1=NCCN1
inactive: [1] | [2] | [3] | [4] | [5] | [6] | [7] | [8] | [9] | [10]

C=C(C)C(=O)OCCCCCCCCCC
inactive: [1] | [2] | [3] | [4] | [5] | [6] | [7] | [8] | [9] | [10]

Cc1cccc2cccnc12
inactive: [1] | [2] | [3] | [4] | [5] | [6] | [7] | [8] | [9] | [10]

ClCCl
inactive: [1] | [2] | [3] | [4] | [5] | [6] | [7]

C=C(CC)C(=O)c1ccc(OCC(=O)O)c(Cl)c1Cl
active: [6] 3.35 µM | [8] 30.4 µM and 29.8 µM
79.1 µM (active) and inactive: [2]
inactive: [1] | [3] | [4] | [5] | [7] | [9] | [10]

CCC(CC)(CC(=O)Nc1cccc(/C=C/c2nc(C3CCC3)cs2)c1)C(=O)O
inactive: [1] | [3] | [4] | [5] | [7]
active: [2] 2.75 µM | [6] 23.7 µM

CCCCOC(=O)CO
inactive: [1] | [2] | [3] | [4] | [5] | [6] | [7]

O=C1CCCCCCCCCCCCCCCO1
inactive: [1] | [2] | [3] | [4] | [5] | [6] | [7] | [8] | [9] | [10]

Clc1sc(Cl)c(Cl)c1Cl
inactive: [1] | [2] | [3] | [4] | [5] | [6] | [7] | [8] | [9] | [10]

O=C(O)CCN(C1(C(=O)NO)CCCC1)S(=O)(=O)c1ccc(Oc2ccc(F)cc2)cc1
inactive: [1] | [2] | [3] | [4] | [5] | [6] | [7] | [8] | [9] | [10]

CC(C)(C)c1ccc(C(O)CCCN2CCC(C(O)(c3ccccc3)c3ccccc3)CC2)cc1 (stereo not given)
active: [1] 11.9 µM | [3] 23.7 µM | [4] 26.6 µM | [5] 26.6 µM
inactive: [2] | [6]

CC(C)CCCCCOC(=O)CCS
inactive: [1] | [2] | [3] | [4] | [5] | [6] | [7] | [8] | [9] | [10]

CC/C=C\CCCCCO
inactive: [1] | [2] | [3] | [4] | [5] | [6] | [7] | [8] | [10]

CCN(CC)c1ccc2c(-c3ccc(S(=O)(=O)O)cc3S(=O)(=O)[O-])c3ccc(=[N+](CC)CC)cc-3oc2c1
inactive: [6] | [9]
active: [1] 22.4 µM | [2] 26 µM | [3] 31.6 µM | [4] 28.2 µM | [5] 28.2 µM | [7] 28.2 µM | [8] 28.2 µM

Cc1ccc(C(=O)O)cc1
inactive: [1] | [2] | [3] | [4] | [5] | [6] | [7] | [8] | [9] | [10]

Cc1nc(-c2ccc(Cl)cc2)oc1COC(C)(C)C(=O)O
inactive: [1] | [2] | [3] | [4] | [5] | [6] | [7] | [8] | [9] | [10]
